Each sequence was assayed against T1, GST-Ap-NF-kB RHD (Exaiptasia pallida (Aiptasia), UniProt A0A913YAJ5 2-422) (assay: protein-binding microarray (PBM); PBM: ~300 nM protein, 6 mM HEPES pH 7.8, 80 mM KCl, 0.5 mM EDTA, 0.5 mM EGTA, 6% glycerol, 35 ng/ul poly-dIdC, 1% milk, 1 h, room temperature; Ap Aiptasia and Nv Nematostella (sea anemones) / Co Capsaspora / Aq Amphimedon (sponge) / Dm Drosophila / Hu human; RHD is the Rel homology domain; high values mean tight binding). Conditions: dsDNA, one strand shown.
T1 sequence: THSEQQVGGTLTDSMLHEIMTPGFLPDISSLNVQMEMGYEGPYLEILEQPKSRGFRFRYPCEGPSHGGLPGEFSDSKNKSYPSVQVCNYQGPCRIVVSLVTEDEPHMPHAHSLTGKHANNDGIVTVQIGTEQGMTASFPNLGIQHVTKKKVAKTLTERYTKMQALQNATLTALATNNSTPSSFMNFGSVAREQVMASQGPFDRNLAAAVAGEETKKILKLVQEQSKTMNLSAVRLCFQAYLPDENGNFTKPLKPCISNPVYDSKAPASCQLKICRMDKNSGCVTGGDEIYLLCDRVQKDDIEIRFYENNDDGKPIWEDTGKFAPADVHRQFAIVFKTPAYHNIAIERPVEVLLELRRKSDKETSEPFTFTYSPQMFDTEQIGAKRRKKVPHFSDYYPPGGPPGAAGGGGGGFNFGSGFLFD

| Sequence | binding signal [z-score] |
| --- | --- |
| CCGATTAACATCAAAAAATCACCTGATGTTAATCGGGTCTTGATTCGCTTGACGCTGCTG | 2.88 |
| CCGATTAACATCAGGGCTCCCCCTGATGTTAATCGGGTCTTGATTCGCTTGACGCTGCTG | 7.08 |
| CCGATTAACATCAAACGTTCCCCTGATGTTAATCGGGTCTTGATTCGCTTGACGCTGCTG | 5.26 |
| CCGATTAACATCAGAAGACCCCCTGATGTTAATCGGGTCTTGATTCGCTTGACGCTGCTG | 5.66 |
| CCGATTAACATCAGGTGTTTCCATGATGTTAATCGGGTCTTGATTCGCTTGACGCTGCTG | 1.26 |
| CCGATTAACATCACCCTCGAGGGTGATGTTAATCGGGTCTTGATTCGCTTGACGCTGCTG | 1.01 |
| CCGATTAACATCAGGAAAGGCCCTGATGTTAATCGGGTCTTGATTCGCTTGACGCTGCTG | 2.38 |
| CCGATTAACATCAGAAAATCACCTGATGTTAATCGGGTCTTGATTCGCTTGACGCTGCTG | 2.77 |
| CCGATTAACATCACGGGAAGCCCTGATGTTAATCGGGTCTTGATTCGCTTGACGCTGCTG | 2.49 |
| CCGATTAACATCAGGGGCTTCCATGATGTTAATCGGGTCTTGATTCGCTTGACGCTGCTG | 4.37 |
| CCGATTAACATCAAAAAAACCCTTGATGTTAATCGGGTCTTGATTCGCTTGACGCTGCTG | 4.62 |
| CCGATTAACATCAGGAGATCCCCTGATGTTAATCGGGTCTTGATTCGCTTGACGCTGCTG | 7.87 |
| CCGATTAACATCAGGACTGCCCCTGATGTTAATCGGGTCTTGATTCGCTTGACGCTGCTG | 3.49 |
| CCGATTAACATCAAGGGGGGGACTGATGTTAATCGGGTCTTGATTCGCTTGACGCTGCTG | 6.81 |
| CCGATTAACATCAAAATACCCCTTGATGTTAATCGGGTCTTGATTCGCTTGACGCTGCTG | 6.2 |
| CCGATTAACATCACTAAACCCCCTGATGTTAATCGGGTCTTGATTCGCTTGACGCTGCTG | 6.72 |
| CCGATTAACATCAGATAAACCCCTGATGTTAATCGGGTCTTGATTCGCTTGACGCTGCTG | 4.36 |
| CCGATTAACATCAGGGGGGGTAATGATGTTAATCGGGTCTTGATTCGCTTGACGCTGCTG | 4.27 |
| CCGATTAACATCAGGGCCTTTTGTGATGTTAATCGGGTCTTGATTCGCTTGACGCTGCTG | 1.85 |
| CCGATTAACATCACGGGCTTCCCTGATGTTAATCGGGTCTTGATTCGCTTGACGCTGCTG | 1.85 |

| Sequence | binding signal [z-score] |
| --- | --- |
| CCGATTAACATCAGCCCCGGTGTTGATGTTAATCGGGTCTTGATTCGCTTGACGCTGCTG | 2.1 |
| CCGATTAACATCAGAAAAACACCTGATGTTAATCGGGTCTTGATTCGCTTGACGCTGCTG | 2.56 |
| CCGATTAACATCAGGGGGGGACATGATGTTAATCGGGTCTTGATTCGCTTGACGCTGCTG | 5.67 |
| CCGATTAACATCAGGCGAACCCCTGATGTTAATCGGGTCTTGATTCGCTTGACGCTGCTG | 1.57 |
| CCGATTAACATCACGGTGTTTCCTGATGTTAATCGGGTCTTGATTCGCTTGACGCTGCTG | 1.53 |
| CCGATTAACATCAGGGAGTGCCCTGATGTTAATCGGGTCTTGATTCGCTTGACGCTGCTG | 2.83 |
| CCGATTAACATCAATTCCCCCCGTGATGTTAATCGGGTCTTGATTCGCTTGACGCTGCTG | 7.28 |
| CCGATTAACATCAGGACCTTCCCTGATGTTAATCGGGTCTTGATTCGCTTGACGCTGCTG | 2.74 |
| CCGATTAACATCACCCGGGTAAATGATGTTAATCGGGTCTTGATTCGCTTGACGCTGCTG | 1.42 |
| CCGATTAACATCACGGAAATACCTGATGTTAATCGGGTCTTGATTCGCTTGACGCTGCTG | 1.01 |
| CCGATTAACATCAGGAAGATCCCTGATGTTAATCGGGTCTTGATTCGCTTGACGCTGCTG | 3.43 |
| CCGATTAACATCAAGGGACTTCCTGATGTTAATCGGGTCTTGATTCGCTTGACGCTGCTG | 6.06 |
| CCGATTAACATCAAAAAAACACCTGATGTTAATCGGGTCTTGATTCGCTTGACGCTGCTG | 3.14 |
| CCGATTAACATCAGGACATACCCTGATGTTAATCGGGTCTTGATTCGCTTGACGCTGCTG | 1.92 |
| CCGATTAACATCAGAAATTACCCTGATGTTAATCGGGTCTTGATTCGCTTGACGCTGCTG | 3.88 |
| CCGATTAACATCACGGAAACACCTGATGTTAATCGGGTCTTGATTCGCTTGACGCTGCTG | 1.22 |
| CCGATTAACATCAGGCCTTCCCCTGATGTTAATCGGGTCTTGATTCGCTTGACGCTGCTG | 6.39 |
| CCGATTAACATCAAATCCCCCCCTGATGTTAATCGGGTCTTGATTCGCTTGACGCTGCTG | 8.93 |
| CCGATTAACATCAAAACACCCCCTGATGTTAATCGGGTCTTGATTCGCTTGACGCTGCTG | 6.39 |
| CCGATTAACATCAGGGGTAGAACTGATGTTAATCGGGTCTTGATTCGCTTGACGCTGCTG | 1.85 |

The sequences below were run against T2, GST-Nv-NF-kB (Cys allele) (Nematostella vectensis, UniProt E5G601 2-411) in the same assay as above. Conditions: dsDNA, one strand shown.
T2 sequence: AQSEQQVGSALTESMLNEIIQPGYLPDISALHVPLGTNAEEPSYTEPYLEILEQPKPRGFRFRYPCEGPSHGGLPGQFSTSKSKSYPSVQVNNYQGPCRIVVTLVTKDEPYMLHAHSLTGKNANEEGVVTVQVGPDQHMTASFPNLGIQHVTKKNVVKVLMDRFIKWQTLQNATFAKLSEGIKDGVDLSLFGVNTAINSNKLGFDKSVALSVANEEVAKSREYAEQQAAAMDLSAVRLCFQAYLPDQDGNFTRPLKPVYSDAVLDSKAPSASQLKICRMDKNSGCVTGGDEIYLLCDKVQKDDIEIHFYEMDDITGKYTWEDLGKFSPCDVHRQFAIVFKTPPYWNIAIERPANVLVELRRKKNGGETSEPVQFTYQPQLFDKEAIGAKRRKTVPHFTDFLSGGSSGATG

| Sequence | binding signal [z-score] |
| --- | --- |
| CCGATTAACATCAAAAAATCACCTGATGTTAATCGGGTCTTGATTCGCTTGACGCTGCTG | 4.37 |
| CCGATTAACATCAGGGCTCCCCCTGATGTTAATCGGGTCTTGATTCGCTTGACGCTGCTG | 5.82 |
| CCGATTAACATCAAACGTTCCCCTGATGTTAATCGGGTCTTGATTCGCTTGACGCTGCTG | 5.7 |
| CCGATTAACATCAGAAGACCCCCTGATGTTAATCGGGTCTTGATTCGCTTGACGCTGCTG | 3.66 |
| CCGATTAACATCAGGTGTTTCCATGATGTTAATCGGGTCTTGATTCGCTTGACGCTGCTG | 1.06 |
| CCGATTAACATCAGGAAAGGCCCTGATGTTAATCGGGTCTTGATTCGCTTGACGCTGCTG | 2.62 |
| CCGATTAACATCAGAAAATCACCTGATGTTAATCGGGTCTTGATTCGCTTGACGCTGCTG | 3.28 |
| CCGATTAACATCACGGGAAGCCCTGATGTTAATCGGGTCTTGATTCGCTTGACGCTGCTG | 1.91 |
| CCGATTAACATCAGGGGCTTCCATGATGTTAATCGGGTCTTGATTCGCTTGACGCTGCTG | 4.89 |
| CCGATTAACATCAAAAAAACCCTTGATGTTAATCGGGTCTTGATTCGCTTGACGCTGCTG | 5.48 |
| CCGATTAACATCAGGAGATCCCCTGATGTTAATCGGGTCTTGATTCGCTTGACGCTGCTG | 8.09 |
| CCGATTAACATCAGGACTGCCCCTGATGTTAATCGGGTCTTGATTCGCTTGACGCTGCTG | 4.13 |
| CCGATTAACATCAAAATACCCCTTGATGTTAATCGGGTCTTGATTCGCTTGACGCTGCTG | 6.38 |
| CCGATTAACATCACTAAACCCCCTGATGTTAATCGGGTCTTGATTCGCTTGACGCTGCTG | 4.83 |
| CCGATTAACATCAGATAAACCCCTGATGTTAATCGGGTCTTGATTCGCTTGACGCTGCTG | 4.29 |
| CCGATTAACATCAGGGCCTTTTGTGATGTTAATCGGGTCTTGATTCGCTTGACGCTGCTG | 1.14 |
| CCGATTAACATCACGGGCTTCCCTGATGTTAATCGGGTCTTGATTCGCTTGACGCTGCTG | 2 |
| CCGATTAACATCAGAAAAACACCTGATGTTAATCGGGTCTTGATTCGCTTGACGCTGCTG | 3.55 |
| CCGATTAACATCAGGGGGGGACATGATGTTAATCGGGTCTTGATTCGCTTGACGCTGCTG | 5.09 |
| CCGATTAACATCAGGCGAACCCCTGATGTTAATCGGGTCTTGATTCGCTTGACGCTGCTG | 1.1 |
| CCGATTAACATCACGGTGTTTCCTGATGTTAATCGGGTCTTGATTCGCTTGACGCTGCTG | 1.22 |
| CCGATTAACATCAGGGAGTGCCCTGATGTTAATCGGGTCTTGATTCGCTTGACGCTGCTG | 2.18 |
| CCGATTAACATCAGGACCTTCCCTGATGTTAATCGGGTCTTGATTCGCTTGACGCTGCTG | 2.66 |
| CCGATTAACATCAGGAAGATCCCTGATGTTAATCGGGTCTTGATTCGCTTGACGCTGCTG | 1.84 |
| CCGATTAACATCAAGGGACTTCCTGATGTTAATCGGGTCTTGATTCGCTTGACGCTGCTG | 7.09 |
| CCGATTAACATCAAAAAAACACCTGATGTTAATCGGGTCTTGATTCGCTTGACGCTGCTG | 4.03 |
| CCGATTAACATCAGGACATACCCTGATGTTAATCGGGTCTTGATTCGCTTGACGCTGCTG | 2.84 |
| CCGATTAACATCAGAAATTACCCTGATGTTAATCGGGTCTTGATTCGCTTGACGCTGCTG | 6.24 |
| CCGATTAACATCAGGCCTTCCCCTGATGTTAATCGGGTCTTGATTCGCTTGACGCTGCTG | 6.79 |
| CCGATTAACATCAAAACACCCCCTGATGTTAATCGGGTCTTGATTCGCTTGACGCTGCTG | 5.71 |
